Reference: PubChem BioAssay (Tox21)
“And” between values parts separate entries of the source, which are not always exact repeats. Equal entries are not always repeated. Results filed as inconclusive are left out. Entries that show only a call come without a potency. The source holds several records for some structures; these can differ, active in one and inactive in another. The source made the active and inactive calls. Unless noted, calls follow the shape of the full dose curve.

Legend:
[1] = qHTS assay to identify small molecule antagonists of the sonic hedgehog signaling (Shh) pathway (AID 1259369); also: nearly all actives have a fitted effect of over 45% in size; also: potency is read from the fitted curve at half-maximal effect
Method in brief: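 For antagonist detection, the reporter line received test compounds together with conditioned medium, incubated 24hr at 37 C, 5% CO2, then luminescence was recorded following 30min room-temperature luciferase reagent incubation.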

[2] = qHTS assay to identify small molecule agonists of the androgen receptor (AR) signaling pathway in the presence of an antagonist - cell viability counter screen (AID 1259379; active = well fitted curve in the direction sought with a large enough effect in the repeat runs; an effect the other way counts as inactive or inconclusive; also: nearly all actives have a fitted effect of over 25% in size; also: potency is read from the fitted curve at half-maximal effect)
Method in brief: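 Seed MDA-kb2 at 3,000 cells/well; incubate 5 hr, 37C, 0% CO2. Add nilutamide to 3.0uM final, then pin compounds at 15 concentrations. Incubate 16 hr. Add CellTiter-Fluor at 15 hr, read fluorescence after 1 hr.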

[3] = qHTS assay to identify small molecule agonists of the estrogen receptor beta (ER-beta) signaling pathway - cell viability counter screen (AID 1259380; active = well fitted curve in the direction sought with a large enough effect in the repeat runs; an effect the other way counts as inactive or inconclusive; also: nearly all actives have a fitted effect of over 30% in size; also: potency is read from the fitted curve at half-maximal effect)
Method in brief: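 CellTiter-Glo read, 30 min RT, same wells as bla assay; cells ER-beta-UAS-bla HEK293T; 16 hr compound, 37C; medium 2% charcoal-stripped FBS.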

[4] = qHTS assay to identify small molecule antagonists of the estrogen receptor beta (ER-beta) signaling pathway - cell viability counter screen (AID 1259382; active = well fitted curve in the direction sought with a large enough effect in the repeat runs; an effect the other way counts as inactive or inconclusive; also: nearly all actives have a fitted effect of over 55% in size; also: potency is read from the fitted curve at half-maximal effect)
Method in brief: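 In this multiplexed counter screen, cells were seeded at 2,000 per well in medium with 2% charcoal-stripped FBS and incubated 6 hr before compound and 1nM final E2 were added. Sixteen hours later, ATP-based luminescence reported viability.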

[5] = biological target: Estrogen receptor (Homo sapiens) (UniProt P03372); test: qHTS assay to identify small molecule agonists of the estrogen receptor alpha (ER-alpha) signaling pathway in the presence of an antagonist (AID 1259383); also: nearly all actives have a fitted effect of over 15% in size; also: potency is read from the fitted curve at half-maximal effect; as to activation: top concentration of the series differs between compounds
Method in brief: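 Stably transfected VM7Luc4E2 reporter cells, kept 5 days in charcoal-stripped serum, received ICI-182,780 at 10.0nM final before compound addition. Following 22hr incubation at 37C and 5% CO2, luciferase signal was read by luminescence.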

[6] = qHTS assay to identify small molecule agonists or antagonists of the thyroid stimulating hormone receptor (TSHR) signaling pathway - wild type cell line counter screen (AID 1259384); also: potency is read from the fitted curve at half-maximal effect
Method in brief: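 Wild-type HEK293 cells were plated 18 h at 37 C/5% CO2, pin-dosed with compound plus Ro20-1724 medium, held 30 min at room temperature, then given cAMP-d2 and anti-cAMP-cryptate; fluorescence was read after 1 h. Fifteen concentrations, triplicate.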

[7] = biological target: Estrogen receptor beta (Homo sapiens) (UniProt Q92731); test: qHTS assay to identify small molecule agonists of the estrogen receptor beta (ER-beta) signaling pathway (AID 1259377; active = well fitted activation curve with a large enough effect in the signal ratio in the repeat runs, not every such curve was filed as active; the % refers to the signal ratio; also: potency is read from the fitted curve at half-maximal effect)
Method in brief: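 Agonist mode cell assay in GripTite HEK293T cells expressing an ER-beta fusion that drives beta-lactamase from an Upstream Activator Sequence; 16 hr compound exposure at 37C, then 2 h LiveBLAzer B/G FRET substrate at room temperature, fluorescence read-out.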

[8] = biological target: Estrogen receptor beta (Homo sapiens) (UniProt Q92731); test: qHTS assay to identify small molecule antagonists of the estrogen receptor beta (ER-beta) signaling pathway (AID 1259378; active = well fitted inhibition curve with a large enough effect in the signal ratio in the repeat runs, not every such curve was filed as active; the % refers to the signal ratio; also: potency is read from the fitted curve at half-maximal effect)
Method in brief: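 ER-beta-UAS-bla HEK293T (GripTite) cells in 2% charcoal-stripped FBS medium were preincubated 6 hr at 37C, dosed with compound, then stimulated with 1 nM E2 (final) for 16 hr; beta-lactamase reporter read by B/G FRET fluorescence after 2 hr substrate loading.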

[9] = biological target: Thyrotropin receptor (Homo sapiens) (UniProt P16473); test: qHTS assay to identify small molecule antagonists of the thyroid stimulating hormone receptor (TSHR) signaling pathway (AID 1259385); also: nearly all actives have a fitted effect of over 20% in size
Method in brief: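 TSHR-HEK293 cells were plated and held 18 h at 37C/5% CO2, then given compound plus Ro20-1724 and stimulated with TSH at 1.5 ng/mL final. After 30 min at room temperature, cAMP was detected with cAMP-d2/anti-cAMP-cryptate (1 h) by fluorescence.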

[10] = biological target: Androgen receptor (Homo sapiens) (UniProt P10275); test: qHTS assay to identify small molecule agonists of the androgen receptor (AR) signaling pathway in the presence of an antagonist (AID 1259381); also: nearly all actives have a fitted effect of over 15% in size
Method in brief: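 Test compounds at 15 concentrations were incubated for 16hr with MDA-kb2 reporter cells in presence of 3.0uM nilutamide (final). Signal: ONE-Glo luciferase luminescence.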

Thyrotropin receptor (Homo sapiens), sequence (P16473 whole entry, looked up): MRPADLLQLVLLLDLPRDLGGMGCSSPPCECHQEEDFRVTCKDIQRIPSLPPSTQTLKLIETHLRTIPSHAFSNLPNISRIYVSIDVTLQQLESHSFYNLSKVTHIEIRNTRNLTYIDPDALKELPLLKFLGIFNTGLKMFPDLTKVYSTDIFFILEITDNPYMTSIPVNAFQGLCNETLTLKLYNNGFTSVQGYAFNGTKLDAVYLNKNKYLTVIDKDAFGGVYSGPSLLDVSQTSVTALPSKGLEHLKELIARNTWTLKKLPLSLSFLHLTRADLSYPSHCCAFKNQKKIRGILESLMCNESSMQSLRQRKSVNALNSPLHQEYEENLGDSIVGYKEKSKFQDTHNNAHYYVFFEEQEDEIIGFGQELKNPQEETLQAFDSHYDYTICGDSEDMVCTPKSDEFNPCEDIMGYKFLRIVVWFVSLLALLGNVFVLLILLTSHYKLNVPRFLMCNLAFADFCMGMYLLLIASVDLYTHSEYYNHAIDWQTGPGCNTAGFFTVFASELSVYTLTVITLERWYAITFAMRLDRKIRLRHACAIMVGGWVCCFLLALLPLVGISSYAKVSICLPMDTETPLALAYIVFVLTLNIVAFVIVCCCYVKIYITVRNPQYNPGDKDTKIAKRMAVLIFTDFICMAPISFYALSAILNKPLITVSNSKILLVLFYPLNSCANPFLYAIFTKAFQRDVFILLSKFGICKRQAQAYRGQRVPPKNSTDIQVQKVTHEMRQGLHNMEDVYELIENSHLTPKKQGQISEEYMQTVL
Estrogen receptor (Homo sapiens), sequence (P03372 whole entry, looked up): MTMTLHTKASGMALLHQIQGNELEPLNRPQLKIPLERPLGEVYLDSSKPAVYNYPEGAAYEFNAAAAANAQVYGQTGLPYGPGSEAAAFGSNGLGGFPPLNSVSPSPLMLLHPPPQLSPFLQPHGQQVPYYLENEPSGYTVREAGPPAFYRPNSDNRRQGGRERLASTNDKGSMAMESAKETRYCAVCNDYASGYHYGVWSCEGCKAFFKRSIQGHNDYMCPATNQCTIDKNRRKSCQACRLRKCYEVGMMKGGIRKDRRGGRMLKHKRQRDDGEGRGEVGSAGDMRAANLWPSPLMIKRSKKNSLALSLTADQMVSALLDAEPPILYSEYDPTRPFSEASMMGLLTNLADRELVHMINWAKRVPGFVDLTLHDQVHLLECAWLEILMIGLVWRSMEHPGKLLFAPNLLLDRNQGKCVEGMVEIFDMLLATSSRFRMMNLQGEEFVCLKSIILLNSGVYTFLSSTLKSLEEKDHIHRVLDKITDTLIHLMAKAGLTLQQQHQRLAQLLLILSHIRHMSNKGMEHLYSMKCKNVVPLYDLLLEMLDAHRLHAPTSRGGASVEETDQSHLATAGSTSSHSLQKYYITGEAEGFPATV
Androgen receptor (Homo sapiens), sequence (P10275 whole entry, looked up): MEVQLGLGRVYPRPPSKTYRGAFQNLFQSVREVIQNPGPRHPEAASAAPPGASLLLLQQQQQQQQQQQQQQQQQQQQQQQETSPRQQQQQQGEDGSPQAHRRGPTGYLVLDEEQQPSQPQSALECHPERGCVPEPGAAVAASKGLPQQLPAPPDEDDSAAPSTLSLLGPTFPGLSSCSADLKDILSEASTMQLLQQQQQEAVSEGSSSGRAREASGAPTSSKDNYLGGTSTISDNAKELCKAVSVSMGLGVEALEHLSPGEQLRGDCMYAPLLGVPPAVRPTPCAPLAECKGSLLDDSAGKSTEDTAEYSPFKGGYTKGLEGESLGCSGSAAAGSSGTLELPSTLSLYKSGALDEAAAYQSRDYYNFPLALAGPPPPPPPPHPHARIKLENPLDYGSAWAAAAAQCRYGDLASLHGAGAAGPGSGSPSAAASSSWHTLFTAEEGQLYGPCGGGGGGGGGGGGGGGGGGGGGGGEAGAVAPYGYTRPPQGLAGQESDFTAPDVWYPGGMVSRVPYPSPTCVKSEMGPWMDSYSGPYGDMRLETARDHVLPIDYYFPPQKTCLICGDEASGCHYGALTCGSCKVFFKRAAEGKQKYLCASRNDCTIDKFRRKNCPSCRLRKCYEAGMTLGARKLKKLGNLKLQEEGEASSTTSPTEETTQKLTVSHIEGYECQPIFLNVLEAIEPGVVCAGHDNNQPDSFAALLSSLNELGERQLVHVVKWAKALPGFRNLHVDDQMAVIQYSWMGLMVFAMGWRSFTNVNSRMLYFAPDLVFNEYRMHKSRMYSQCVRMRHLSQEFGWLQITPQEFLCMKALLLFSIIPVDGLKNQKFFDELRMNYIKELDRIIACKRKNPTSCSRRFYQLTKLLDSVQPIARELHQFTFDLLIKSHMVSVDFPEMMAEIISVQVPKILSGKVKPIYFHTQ
Estrogen receptor beta (Homo sapiens), sequence (Q92731 whole entry, looked up, the tested form may be a part): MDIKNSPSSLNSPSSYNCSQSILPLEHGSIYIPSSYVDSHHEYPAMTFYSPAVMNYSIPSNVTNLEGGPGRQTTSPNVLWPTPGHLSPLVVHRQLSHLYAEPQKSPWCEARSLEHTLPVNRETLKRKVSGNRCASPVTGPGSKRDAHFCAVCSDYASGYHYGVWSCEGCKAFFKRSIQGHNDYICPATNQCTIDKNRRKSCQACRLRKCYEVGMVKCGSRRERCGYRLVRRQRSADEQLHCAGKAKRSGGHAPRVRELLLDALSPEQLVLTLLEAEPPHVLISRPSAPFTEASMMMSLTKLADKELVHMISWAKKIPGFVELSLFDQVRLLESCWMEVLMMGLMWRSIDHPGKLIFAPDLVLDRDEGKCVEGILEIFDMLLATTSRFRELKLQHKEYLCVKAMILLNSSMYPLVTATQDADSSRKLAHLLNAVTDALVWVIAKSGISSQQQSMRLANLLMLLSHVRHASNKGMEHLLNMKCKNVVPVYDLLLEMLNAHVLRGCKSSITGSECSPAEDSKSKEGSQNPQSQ

SMILES	Potency [1]	Potency [2]	Potency [3]	Potency [4]	Potency [5]	Potency [6]	Potency [7]	Potency [8]	Potency [9]	Potency [10]
COC(=O)c1ccc(C)cc1	inactive	inactive	inactive	inactive	inactive	inactive				
Cc1cccc(Nc2ccccc2C(=O)O)c1C	inactive	inactive	inactive	inactive						
O=C(CCCN1CCC(O)(c2ccc(Cl)cc2)CC1)c1ccc(F)cc1	inactive	68.6 µM (active) and inactive				inactive	inactive	inactive	inactive	
COc1cc([C@H]2Oc3cc([C@H]4Oc5cc(O)cc(O)c5C(=O)[C@@H]4O)ccc3O[C@@H]2CO)ccc1O	19.3 µM (active)	inactive	inactive	inactive	inactive					
C=CN1CCCC1=O	inactive	inactive	inactive	inactive	inactive					
Cc1ccc(C(C)(C)C)c(O)c1	inactive	inactive		inactive	inactive	inactive	inactive	inactive	inactive	
CC(=O)Nc1ccc2c(c1)Cc1cc(NC(C)=O)ccc1-2	inactive	inactive	inactive	inactive	inactive	inactive			inactive	
O=C1CCc2ccccc2O1	inactive	inactive		inactive	inactive	inactive	inactive	inactive	inactive	
c1ccc2c(c1)ccc1cc3c(ccc4ccccc43)cc12	inactive	inactive	inactive	inactive	inactive	inactive				
CC(=O)Oc1c(C)c(C)c2c(c1C)CC[C@@](C)(CCC[C@H](C)CCC[C@H](C)CCCC(C)C)O2	inactive	inactive	inactive	inactive	inactive	inactive			inactive	
O=C1OC2(c3ccccc31)c1cc(I)c(O)c(I)c1Oc1c2cc(I)c(O)c1I	inactive and 8.73 µM (active) and 20.9 µM (active)	10.6 µM (active) [middle of 4 runs]	inactive	inactive						
COc1ccc(C(=O)c2ccccc2O)c(O)c1	17.2 µM (active) and inactive	inactive		inactive		inactive	inactive	inactive		
O=C(O)c1cc(=O)[nH]c(=O)[nH]1	inactive and 13.3 µM (active)	inactive	inactive	inactive	inactive	inactive			inactive	
[O-]/[N+](=N\O)c1ccccc1	inactive	inactive		inactive	inactive	inactive	inactive	inactive		
CC(=O)OC(C)C	inactive	inactive		inactive	inactive	inactive	inactive	inactive	inactive	
Nc1ccc(O)c(N)c1	inactive		inactive	inactive	inactive		inactive	inactive		
C=CC(=O)OCCCC	inactive	inactive		inactive		inactive	inactive	inactive	inactive	
C=C[C@@]1(C)CC(=O)[C@]2(O)[C@@]3(C)[C@@H](O)CCC(C)(C)[C@@H]3[C@H](O)[C@H](OC(C)=O)[C@@]2(C)O1	2.4 nM (active) and 211 nM (active)	48.6 µM (active)	19.3 µM (active) and 11.9 µM (active)	21.7 µM (active) and 15 µM (active)	inactive	63.6 nM (active) and 256 nM (active)	inactive			
C=CCNCC=C	inactive	inactive	inactive	inactive	inactive					
O=C(O)CCCC(=O)O	inactive	inactive		inactive	inactive	inactive	30 µM (active) and inactive	inactive	inactive	
CC[C@]12CCCN3CCc4c(n(c5ccccc45)[C@@](O)(C(=O)OC)C1)[C@@H]32	inactive	inactive	inactive	inactive						inactive
CN(C)CCCN1c2ccccc2Sc2ccc(Cl)cc21	13.7 µM (active) and inactive	61.1 µM (active)		27.3 µM (active) and 18.8 µM (active)		inactive	inactive	30.6 µM (active) and 21.1 µM (active)		
Cc1ccc([N+](=O)[O-])c(C)c1	inactive	inactive	6.11 µM (active) and inactive	8.63 µM (active) and inactive	inactive	inactive				

SMILES	Potency [1]	Potency [2]	Potency [3]	Potency [4]	Potency [5]	Potency [6]	Potency [7]	Potency [8]	Potency [9]	Potency [10]
C1CN(SSN2CCOCC2)CCO1	12.1 µM (active) and 24.3 µM (active)	inactive	inactive and 48.6 µM (active)	inactive	inactive	inactive			inactive	
c1ccc2cc3ccccc3cc2c1	inactive	inactive	inactive	inactive	inactive	inactive	inactive			
COC(=O)C(C)Oc1ccc(Oc2ncc(C(F)(F)F)cc2Cl)cc1 (stereo unspecified)	inactive and 30.6 µM (active)	inactive		inactive	inactive	inactive	inactive	inactive	inactive	
OCCNCCO	inactive	inactive	inactive	inactive	inactive	inactive				
CC(=O)Oc1ccc(C(c2ccc(OC(C)=O)cc2)c2ccccn2)cc1	inactive		inactive	inactive	inactive	inactive	inactive	2.16 µM (active) and 3.76 µM (active)	inactive	inactive
CCCCCC=O	inactive	inactive	inactive	inactive	inactive	inactive				
NC[C@H](O)c1ccc(O)c(O)c1	inactive	inactive	inactive	inactive						
CCCCCCOCCOCCO	inactive	inactive	inactive	inactive		inactive				
C[C@]12CC[C@@H]3c4ccc(O)cc4CC[C@H]3[C@@H]1CC[C@@H]2O	3.06 µM (active) and 5.45 µM (active)	inactive		inactive		inactive				
CC(=O)[C@H]1CC[C@H]2[C@@H]3CC=C4C[C@@H](O)CC[C@]4(C)[C@H]3CC[C@]12C		inactive		inactive	inactive	inactive	inactive	1.88 µM (active)		
C=C[C@H]1CN2CC[C@H]1C[C@H]2[C@H](O)c1ccnc2ccc(OC)cc12		inactive	inactive	inactive						
C[C@]12C=CC(=O)C=C1CC[C@H]1[C@@H]3C[C@@H](O)[C@](O)(C(=O)CO)[C@@]3(C)C[C@H](O)[C@@]12F	inactive	inactive		inactive	inactive	inactive				
C/C=C/C(=O)N(CC)c1ccccc1C	inactive	inactive		inactive	inactive	inactive			inactive	
CC1(C)O[C@@H]2C[C@H]3[C@@H]4C[C@H](F)C5=CC(=O)C=C[C@]5(C)[C@@]4(F)[C@@H](O)C[C@]3(C)[C@]2(C(=O)CO)O1	inactive	inactive		inactive	inactive	inactive			inactive	
Cc1ccc(C(C)(C)C)cc1	inactive	inactive		inactive	inactive	inactive				
O=C(O)CCCCCCCCCCCC(=O)O	inactive	inactive		inactive		inactive				
CC1(C)OC(=O)NC1=O	inactive	inactive		inactive		inactive			inactive	
CC(C)[C@@H]1CC[C@@H](C)CC1=O	24.3 µM (active) and inactive	inactive	inactive	inactive		inactive			inactive	
CC(C)[N+](C)(CCOC(=O)C1c2ccccc2Oc2ccccc21)C(C)C	inactive	inactive	inactive	inactive	inactive	inactive			inactive	
COCCOCCOCCO	inactive	inactive		inactive		inactive			inactive	
C=C[C@H]1CN2CC[C@H]1C[C@@H]2[C@@H](O)c1ccnc2ccc(OC)cc12		inactive	inactive	inactive						
CC(C)(C)c1cccc(C(C)(C)C)c1O		inactive		inactive	inactive	inactive				
C[N+](C)(C)CCO	inactive	inactive		inactive		inactive				

SMILES	Potency [1]	Potency [2]	Potency [3]	Potency [4]	Potency [5]	Potency [6]	Potency [7]	Potency [8]	Potency [9]	Potency [10]
COc1ccc(-c2coc3cc(O)cc(O)c3c2=O)cc1	17.4 µM (active) and inactive	inactive		inactive	21.9 µM (active) and 9.69 µM (active)	inactive			inactive	
Cc1ccc(/C(=C\CN2CCCC2)c2ccccn2)cc1	25.6 µM (active)	inactive		inactive	inactive	inactive				
CCCCCCCCCCC(CO)CCCCCCCC (stereo unspecified)	inactive	inactive	inactive	inactive		inactive				
Oc1c(Cl)ccc(Cl)c1Cl	inactive	inactive		inactive	inactive					
CCCOCCO	inactive	inactive	inactive	inactive		inactive			inactive	
C=C[Si](OCCOC)(OCCOC)OCCOC	inactive	inactive		inactive	inactive	inactive			inactive	
C[C@]12CC[C@@H]3c4ccc(O)cc4CC[C@H]3[C@@H]1CC[C@H]2O	4.94 µM (active) and 4.86 µM (active)	inactive				inactive				
CCOC(=O)C(C)Oc1ccc(Oc2cnc3cc(Cl)ccc3n2)cc1 (stereo unspecified)	inactive	inactive	inactive	inactive	inactive	inactive			inactive	
CCC(Cc1c(I)cc(I)c(N)c1I)C(=O)O (stereo unspecified)	inactive	inactive		inactive	inactive	inactive			inactive	
CC(C)(Oc1ccc(Cl)cc1)C(=O)O	inactive	inactive	inactive	inactive		inactive				
CCCN1C=CN(C)C1	inactive	inactive		inactive	inactive	inactive			inactive	
CC1(C)C(C=C(Cl)Cl)C1C(=O)OCc1cccc(Oc2ccccc2)c1 (stereo unspecified)	inactive	inactive		inactive	inactive	inactive			inactive	inactive
O=C(O)c1ccc(O)cc1	inactive	inactive	inactive	inactive		inactive			inactive	
CC/C(=C(/CC)c1ccc(O)cc1)c1ccc(O)cc1		60.6 µM (active) and inactive	60.6 µM (active) and 61.1 µM (active)	60.6 µM (active) and inactive		inactive				
CCCCCC1C(=O)CCC1CC(=O)OC (stereo unspecified)	inactive	inactive		inactive	inactive	inactive				
Cc1ccc(C)c(O)c1	inactive	inactive		inactive		inactive			inactive	
CC(=O)O[C@]1(C(C)=O)CC[C@H]2[C@@H]3C=C(C)C4=CC(=O)CC[C@]4(C)[C@H]3CC[C@@]21C		inactive	inactive	inactive	inactive	inactive				
NCCN	inactive	inactive		inactive	inactive	inactive				
Nc1ccc2c(c1)C(=O)c1ccccc1C2=O	inactive			inactive	inactive					
ClC/C=C/CCl	inactive	inactive	inactive	inactive	inactive	inactive			inactive	
Nc1ccc(N)c(Cl)c1	15.4 µM (active)	inactive		68.5 µM (active) and 61.1 µM (active)						
[Na+]	inactive	inactive		inactive	inactive					
Nc1cc(Cl)c(N)c(Cl)c1		inactive	inactive	inactive	inactive					
